Compound activity from PubChem.
Sampled rows, rich in hits. Any-hit rate of the full collection: about 0.77%.
Mtb UGM inh – Mtb UDP-galactopyranose mutase inhibition; purified UGM, fluorescence polarization probe displacement; inhibition, % at 10 µM; actives 0.06% (n = 320,000); AID 504406; in the data active = inhibition above about 10%, passing the limit was not always enough; inconclusive = no clear call, values can overlap the other calls
Rv3671c protease – inhibitors of M. tuberculosis serine protease Rv3671c; P9WHR9; AID 2606; inhibition, % at 5.96 µM; actives 0.048% (n = 320,000); in the data active = inhibition above about 38%;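 also: extracellular domain of Rv3671c used as enzyme; 0% = enzyme with DMSO and 100% = no enzyme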
Mtb betalactam – beta-lactam sensitization of Mtb H37Rv; M. tuberculosis H37Rv growth with meropenem, percent inhibition; inhibition, % at 25 µM; actives 0.27% (n = 330,000); AID 434955; call rule not given here;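 also: growth measured after seven days incubation then overnight dye step; 0% = bacteria only wells and 100% = bacteria with antibiotic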
Mtb hypoxia inh – inhibitors of hypoxia-regulated fluorescent reporter in Mycobacterium tuberculosis; M. tuberculosis hypoxia-regulated fluorescent reporter, fluorescence; AID 1159583; actives 0.1% (n = 300,000); fluorescence inhibition, % (no concentration beside the values); in the data active = fluorescence inhibition mostly above about 23%, no sharp cut-off; inactive = mostly below about 17%
RecA splice inh – blocks M. tuberculosis RecA intein splicing; P9WHJ3; cell-free RecA intein splicing, fluorescence; inhibition, % (no concentration beside the values); actives 0.75% (n = 290,000); AID 2221; in the data active = inhibition above about 30%; inconclusive = no clear call, values can overlap the other calls;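 also: 0% = vehicle wells and 100% = reference inhibitor control wells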
* hit, by the source's call; u = inconclusive; x = no result shown.

SMILES	Mtb UGM inh	Rv3671c protease	Mtb betalactam	Mtb hypoxia inh	RecA splice inh
CS(=O)(=O)C1=NN2C(=N)/C(=C\c3ccc(OC(=O)c4ccco4)cc3)C(=O)N=C2S1	-0.5	2.2	75.7	10.9	36.8*
COC(=O)[C@]12C(=O)NCC(CN1c1ccc(Cl)c(C)c1)N2C	x	x	x	5.7	x
COc1cc2c(cc1OC)C(=O)N1C3c4cc(C)ccc4OCC3C(c3ccccc3)[C@]1(C)C(=O)N2 (some centres not stated)	x	x	x	-0.4	x
COc1cc2[nH]c(=O)n(C3CCCCC3)c(=O)c2cc1OC	0.7	9.7	7.6	3.8	0.4
O=C(NCCN1CCOCC1)c1ccncc1	-1.0	5.0	-1.4	9.2	-0.3
COc1ccc(C2C(C(=O)c3cccs3)=C(O)C(=O)N2c2nncs2)cc1 (configuration not stated)	13.4*	-0.5	-3.1	-0.9	6.2
O=C1C(Cl)=C(NCC2CCCO2)C(=O)N1C1CCCCC1 (configuration not stated)	1.9	-0.4	-9.0	-2.9	x
CCC(C)C(CN)NCC1(c2ccccc2)CC1 (configuration not stated)	x	x	x	16.1	x
CC1=NN(c2ccccc2)C(=O)/C1=C\c1ccc(Oc2ccc([N+](=O)[O-])cc2[N+](=O)[O-])cc1	-1.7	-226.7	5.8	x	84.3*
O=[N+]([O-])c1nn(-c2cccc(Cl)c2)n(O)c1=NCc1cccnc1	1.6	-0.4	u	57.2*	-4.0
CCOC(=O)/C(C#N)=C1/SC(C)C(=O)N1c1ccc(Br)cc1 (configuration not stated)	-0.2	-8.6	-10.1	10.6	31.7*
Cc1ccc(C)c(NC(=O)CN(C)C(=O)c2cc(S(=O)(=O)N3CCOCC3)ccc2N2CCCC2)c1	2.0	-6.2	-8.4	2.5	-1.4
CN(N=Nc1cccc([N+](=O)[O-])c1)c1ccccc1	-0.6	-4.6	34.4	2.5	7.1
Cn1cnc([N+](=O)[O-])c1Oc1ccc2ccccc2c1	1.8	-9.5	94.5	-0.5	36.3*
Cc1ccc2c(c1)COc1c3ccc(C(=O)NC(CO)C(C)C)cc3nn1-2 (configuration not stated)	x	x	x	9.6	x
C=C(C)CNC(=S)N=Nc1c(O)[nH]c2ccc([N+](=O)[O-])cc12	0.7	14.3	-4.5	6.4	32.7*
OCCN(CCO)c1ccc(C(c2ccccc2Cl)c2ccc(N(CCO)CCO)cc2Cl)c(Cl)c1	x	18.9	1.7	6.6	31.6*
Oc1c(Br)cc(Br)cc1Oc1ccc(Br)cc1Br	0.7	-16.1	-3.7	x	39.2*
COc1cc(C2NC(=O)C(C#N)=C(Nc3cccc(C)c3)S2)ccc1O (configuration not stated)	0.1	3.0	-8.7	1.7	87.0*
O=[N+]([O-])c1nn(-c2ccc(Cl)cc2)n(O)c1=NCc1cccnc1	1.4	-8.1	99.2	x	1.5
COC(CNC(=O)c1cccnc1)OC	-0.8	9.7	-5.1	-6.2	-4.0
COc1ccc(C=NNC(=O)c2ccc(N3CCCC3=O)cc2)cc1	x	x	x	3.7	x
O=C(NC1=C(Nc2ccc(F)cc2)C(=O)c2ccccc2C1=O)c1ccc(Cl)cc1	0.4	-52.5	9.7	-17.2	58.9*
CCN1C(=O)c2ccc(-c3nc4ccccc4c(=O)o3)cc2C1=O	1.7	-2.3	-0.1	4.0	0.6
O=C(COC(=O)c1ccc2c(c1Cl)C(=O)c1ccccc1C2=O)NC1CC1	-2.0	-15.7	60.0	-0.2	41.3*
O=C(c1ccc([N+](=O)[O-])o1)N1CCc2ccccc2C1	-1.8	2.0	99.9	47.5*	3.9
O=C(NNC(=O)c1ccc(NC(=O)c2ccccc2)cc1)c1ccc(F)cc1	0.6	-7.9	-5.3	8.0	-1.5
COc1cc2c(cc1OC)CN(C(=O)c1ccc([N+](=O)[O-])o1)CC2	0.5	-6.5	99.9	x	-2.3
CCS(=O)(=O)C1=NN2C(=N)/C(=C\c3ccc(OC(=O)c4ccco4)c(OC)c3)C(=O)N=C2S1	-6.8	1.9	4.3	x	25.4
CCOc1ccccc1Nc1nnc(Cc2ccccc2Cl)c(=O)[nH]1	-1.0	-4.2	-1.1	-0.4	30.9*
